# Measurements from PubChem BioAssay (NCATS).
# Results filed as inconclusive are left out. Entries that show only a call come without a potency. Values without a mark were called inactive. Activity calls are given as the source filed them. Calls come from the whole dose curve; as a rule, active = well fitted curve in the direction sought with a large enough effect; inconclusive = small, poorly fitted or top-dose-only effect, or another doubt; inactive = no such curve, though single readings can be large; an effect the other way counts as inactive or inconclusive.
# Experiments:
# [1] = biological target: Rap guanine nucleotide exchange factor 3 (Homo sapiens) (UniProt O95398); test: Confirmatory qHTS for agonist of cAMP-regulated guanine nucleotide exchange factor 3 (EPAC1) (AID 1645881);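 note: EPAC1 catalysed release of BODIPY-GDP from Rap1B seen as fluorescence loss; nearly all actives have a fitted effect of over 75% in size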
# [2] = biological target: Rap guanine nucleotide exchange factor 4 (Homo sapiens) (UniProt Q8WZA2); test: Confirmatory qHTS for agonist of cAMP-regulated guanine nucleotide exchange factor 4 (EPAC2) (AID 1645884);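 note: nucleotide exchange releases bodipy-GDP from Rap1 and this lowers its fluorescence; nearly all actives have a fitted effect of over 65% in size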
# [3] = biological target: Rap guanine nucleotide exchange factor 4 (Homo sapiens) (UniProt Q8WZA2); test: Confirmatory qHTS for antagonist of cAMP-regulated guanine nucleotide exchange factor 4 (EPAC2) (AID 1645885); note: nearly all actives have a fitted effect of over 25% in size; note: potency is the fitted concentration of half-maximal effect
# [4] = biological target: Rap guanine nucleotide exchange factor 3 (Homo sapiens) (UniProt O95398); test: Counterscreen qHTS for antagonist of cAMP-regulated guanine nucleotide exchange factor 3 (EPAC1) (AID 1645888);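 note: fluorescence loss as bound BODIPY-GDP is released from Rap1B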
# Summary of the method: (§1)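 Rap1B–BODIPY-GDP (250 nM) with 50 uM GDP; compounds pin-transferred to 9.74 nM–152 uM final (activator) or from 7.32 nM upwards (inhibitor). Fluorescence Ex/Em 480/540 nm read at 5 and 30 min, then after adding cAMP or buffer, at room temperature.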
# [5] = biological target: Rap guanine nucleotide exchange factor 3 (Homo sapiens) (UniProt O95398); test: Counterscreen qHTS for agonist of cAMP-regulated guanine nucleotide exchange factor 3 (EPAC1) (AID 1645889); note: nearly all actives have a fitted effect of over 40% in size; note: potency is the fitted concentration of half-maximal effect
# Summary of the method: as §1
# Sequence of Rap guanine nucleotide exchange factor 3 (Homo sapiens) (O95398 whole entry, looked up): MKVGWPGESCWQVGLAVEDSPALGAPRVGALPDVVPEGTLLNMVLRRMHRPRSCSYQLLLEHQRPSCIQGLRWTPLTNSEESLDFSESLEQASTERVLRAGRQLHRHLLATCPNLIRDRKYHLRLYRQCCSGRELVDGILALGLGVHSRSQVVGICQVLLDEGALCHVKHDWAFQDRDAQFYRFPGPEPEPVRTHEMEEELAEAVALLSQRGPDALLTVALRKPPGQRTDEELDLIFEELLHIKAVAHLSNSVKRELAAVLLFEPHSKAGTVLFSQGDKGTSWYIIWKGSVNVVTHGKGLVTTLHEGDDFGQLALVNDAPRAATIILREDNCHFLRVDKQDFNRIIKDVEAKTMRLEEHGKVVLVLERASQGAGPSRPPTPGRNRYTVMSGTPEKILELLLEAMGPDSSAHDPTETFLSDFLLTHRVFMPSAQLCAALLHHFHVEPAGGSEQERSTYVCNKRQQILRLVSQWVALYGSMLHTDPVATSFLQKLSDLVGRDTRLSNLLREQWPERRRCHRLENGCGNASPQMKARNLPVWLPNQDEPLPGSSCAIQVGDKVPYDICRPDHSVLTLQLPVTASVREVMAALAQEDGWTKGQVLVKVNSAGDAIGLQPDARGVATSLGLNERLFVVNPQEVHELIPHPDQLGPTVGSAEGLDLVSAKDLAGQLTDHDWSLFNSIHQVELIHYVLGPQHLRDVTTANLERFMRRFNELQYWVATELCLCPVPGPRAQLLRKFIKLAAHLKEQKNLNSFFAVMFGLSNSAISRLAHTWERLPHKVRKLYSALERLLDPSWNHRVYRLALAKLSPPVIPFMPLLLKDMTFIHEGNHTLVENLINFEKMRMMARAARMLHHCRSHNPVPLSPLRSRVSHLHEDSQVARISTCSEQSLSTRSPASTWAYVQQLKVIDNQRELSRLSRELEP
# Sequence of Rap guanine nucleotide exchange factor 4 (Homo sapiens) (Q8WZA2 whole entry, looked up): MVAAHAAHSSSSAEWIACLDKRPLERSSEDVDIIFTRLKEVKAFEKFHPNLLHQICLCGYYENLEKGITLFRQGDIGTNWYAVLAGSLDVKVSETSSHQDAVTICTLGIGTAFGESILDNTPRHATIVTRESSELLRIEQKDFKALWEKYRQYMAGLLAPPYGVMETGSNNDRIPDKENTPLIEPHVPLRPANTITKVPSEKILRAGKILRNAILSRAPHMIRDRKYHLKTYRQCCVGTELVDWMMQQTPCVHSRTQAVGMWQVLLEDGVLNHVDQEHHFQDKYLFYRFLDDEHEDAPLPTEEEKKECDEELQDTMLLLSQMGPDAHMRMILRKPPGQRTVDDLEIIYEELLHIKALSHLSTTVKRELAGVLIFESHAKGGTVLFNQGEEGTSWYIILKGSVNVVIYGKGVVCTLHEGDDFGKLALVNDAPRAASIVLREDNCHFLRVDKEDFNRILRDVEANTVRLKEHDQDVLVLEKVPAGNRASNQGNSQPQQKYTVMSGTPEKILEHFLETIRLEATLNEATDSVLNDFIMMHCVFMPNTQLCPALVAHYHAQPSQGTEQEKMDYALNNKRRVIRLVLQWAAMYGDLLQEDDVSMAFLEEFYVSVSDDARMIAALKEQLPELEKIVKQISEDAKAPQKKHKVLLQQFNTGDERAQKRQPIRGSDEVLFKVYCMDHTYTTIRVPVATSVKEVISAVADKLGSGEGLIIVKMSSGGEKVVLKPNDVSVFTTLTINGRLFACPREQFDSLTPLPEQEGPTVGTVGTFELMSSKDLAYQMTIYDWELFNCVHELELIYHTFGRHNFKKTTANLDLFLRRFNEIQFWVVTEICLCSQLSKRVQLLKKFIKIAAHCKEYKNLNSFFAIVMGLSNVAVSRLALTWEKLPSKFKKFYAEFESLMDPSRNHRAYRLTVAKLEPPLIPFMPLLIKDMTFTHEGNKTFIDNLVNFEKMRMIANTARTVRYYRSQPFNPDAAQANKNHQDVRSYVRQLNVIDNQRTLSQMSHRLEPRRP
Structure (SMILES),Potency [1],Potency [2],Potency [3],Potency [4],Potency [5],activation [2],"activity change, negative = inhibition [4]",activation [5],outcome [3]
CCc1cccc(NC(=O)COC(=O)/C=C/c2cccs2)c1,inactive,inactive,inactive,inactive,inactive,,,,
CCOC(=O)C1=C(N)OC2=C(C(=O)CCC2)C1c1sccc1C (stereo not given),inactive,,inactive,,,"4.2% [at 17.1 µM, percent relative to cAMP agonist control]",-19.9% [at 30.8 µM],-1.77% [at 30.8 µM],
COc1cc(CN(C)CC2CCCN(CCc3ccccc3F)C2)cc(Cl)c1OC (stereo not given),inactive,inactive,inactive,inactive,inactive,,,,
Cc1ccc(S(=O)(=O)N/N=C/c2cc(Br)ccc2O)cc1,inactive,inactive,inactive,inactive,inactive,,,,
CCn1c(SCC(=O)Nc2sc3c(c2C(N)=O)CCC(C)C3)nnc1-c1ccco1 (stereo not given),inactive,inactive,inactive,inactive,inactive,,,,
Cc1ccc(-c2csc(/C(C#N)=C(\O)CCl)n2)cc1,inactive,,inactive,,,"-6.35% [at 17.1 µM, percent relative to cAMP agonist control]",-2.33% [at 30.8 µM],14.1% [at 30.8 µM],
CCOC(=O)c1ccccc1NC(=O)CSc1nc2c(sc(=S)n2CC)c(=O)[nH]1,inactive,,inactive,,,"5.86% [at 17.1 µM, percent relative to cAMP agonist control]",-2.38% [at 30.8 µM],10.2% [at 30.8 µM],
CCOC(=O)C(C(C)C)C(N)Cc1ccc(F)cc1 (stereo not given),inactive,inactive,inactive,inactive,inactive,,,,
O=C(O)C(c1ccccc1)N1C(=O)/C(=C/c2cccs2)SC1=S (stereo not given),inactive,,inactive,,,"2.04% [at 17.1 µM, percent relative to cAMP agonist control]",-23.4% [at 30.8 µM],6.75% [at 30.8 µM],
COc1cc(-c2cc(OC)c3c(C)oc(C)c3c(=O)c2)ccc1OC(=O)c1ccc(C)cc1,inactive,inactive,inactive,inactive,inactive,,,,
O=C(NCCc1c[nH]c2ccccc12)C(=O)Nc1cc2c3c(c1)CC(=O)N3CCC2,inactive,inactive,inactive,inactive,inactive,,,,
Oc1ccc2ccccc2c1C=Nc1ccc(Cl)cn1,inactive,inactive,inactive,inactive,inactive,,,,
NNc1cccc(C=Cc2ccccc2)cc1=O,inactive,,inactive,,,"0.393% [at 17.1 µM, percent relative to cAMP agonist control]",-9.39% [at 30.8 µM],27.5% [at 30.8 µM],
O=C(O)C(Cc1ccccc1)N1C(=O)/C(=C/c2cccs2)SC1=S (stereo not given),inactive,inactive,75.7 µM (active),inactive,inactive,,,,
CCOc1ccc(C=NNc2ccc(S(=O)(=O)Nc3ccccc3C(=O)O)cc2[N+](=O)[O-])cc1,inactive,,inactive,,,"-0.564% [at 17.1 µM, percent relative to cAMP agonist control]",6.79% [at 30.8 µM],21.3% [at 30.8 µM],
Cc1cc(N2CCN(c3cccc(C(F)(F)F)c3)CC2)n2nc(-c3ccccc3C)nc2n1,inactive,inactive,inactive,inactive,inactive,,,,
CCN1CCc2c(sc(-n3cccc3)c2C(C)NC(=O)Nc2ccc(C(=O)OC)cc2)C1 (stereo not given),inactive,inactive,inactive,inactive,inactive,,,,
C[C@@H]1COC(=O)[C@H](NC(=O)OCC2c3ccccc3-c3ccccc32)C/C=C\C[C@@H](CC(=O)N[C@H](CO)Cc2ccccc2)C(=O)N1,inactive,,inactive,,,"2.82% [at 17.1 µM, percent relative to cAMP agonist control]",-6.46% [at 30.8 µM],-0.359% [at 30.8 µM],
CCCc1nc2c(Cl)cc(C(F)(F)F)cn2c1Cc1ccc(OC)cc1C,inactive,,inactive,,,"5.33% [at 17.1 µM, percent relative to cAMP agonist control]",-8.15% [at 30.8 µM],14.3% [at 30.8 µM],
Cc1ccc(/C=C(\CCC(=O)O)c2nc3ccccc3s2)cc1[N+](=O)[O-],inactive,,inactive,,,"6.79% [at 17.1 µM, percent relative to cAMP agonist control]",-11.2% [at 30.8 µM],0.0676% [at 30.8 µM],
CCCc1nc2c(=O)n(C)c(=O)nc-2n(C)n1,inactive,inactive,inactive,inactive,inactive,,,,

Structure (SMILES),Potency [1],Potency [2],Potency [3],Potency [4],Potency [5],activation [2],"activity change, negative = inhibition [4]",activation [5],outcome [3]
Cc1ccc(C)n1-c1ccc(C(=O)/C=C/N(C)C)cc1,inactive,,inactive,,,"4.94% [at 17.1 µM, percent relative to cAMP agonist control]",-17.3% [at 30.8 µM],0.307% [at 30.8 µM],
Cc1ccc(/C=C/C(=O)Nc2nnc(SCc3ccc(C#N)cc3)s2)o1,inactive,inactive,inactive,inactive,inactive,,,,
O=C(Nc1ccc(N2CCC(N3CCCCC3)CC2)c(C(=O)O)c1)c1ccc(Br)cc1,inactive,inactive,,inactive,inactive,,,,inactive; activator; fitted 1.6944 uM [at 12.7 µM]
CCc1noc(C)c1C(=O)N1CCCSC1=Nc1ccccc1Cl,inactive,,inactive,,,"0.52% [at 17.1 µM, percent relative to cAMP agonist control]",-10.8% [at 30.8 µM],-1.65% [at 30.8 µM],
O=C(CSc1nc(-c2cccs2)nc2cc(=O)[nH]n12)Nc1cccc(C(F)(F)F)c1,inactive,inactive,,inactive,inactive,,,,inactive [at 12.7 µM]
O=c1[nH]c(C2CCN(S(=O)(=O)c3ccccc3F)CC2)nc2c1nnn2Cc1ccc(F)cc1,inactive,inactive,inactive,inactive,inactive,,,,
CCOc1ccc(-n2c(C)nc3cc(C(=O)NCc4ccc(C)cc4)ccc32)cc1,inactive,inactive,inactive,inactive,inactive,,,,
Fc1cccc(Cc2c(-c3ccc(Cl)cc3)nc3ccc(Cl)cn23)c1,inactive,,inactive,,,"7.12% [at 17.1 µM, percent relative to cAMP agonist control]",-4.02% [at 30.8 µM],23% [at 30.8 µM],
C/C(=N\NC(=O)c1cc2ccccc2cc1O)c1ccc(C)o1,inactive,,inactive,,,"-0.964% [at 17.1 µM, percent relative to cAMP agonist control]",-5.69% [at 30.8 µM],28.4% [at 30.8 µM],
O=C(COC(=O)c1ccc2c(c1)C(=O)N(Cc1ccncc1)C2=O)Nc1ccccc1[N+](=O)[O-],inactive,inactive,inactive,inactive,inactive,,,,
O=C(CSc1nc(-c2ccc(F)cc2)nc2ccc(F)cc12)Nc1cccc(C(=O)O)c1,inactive,inactive,inactive,inactive,inactive,,,,
COc1cccc2sc(N(CCCN(C)C)C(=O)C(c3ccccc3)c3ccccc3)nc12,inactive,,inactive,,,"7.29% [at 17.1 µM, percent relative to cAMP agonist control]",-0.182% [at 30.8 µM],23.9% [at 30.8 µM],
COCCNc1nc(Oc2ccccc2)c2sccc2n1,inactive,inactive,inactive,inactive,inactive,,,,
O=C(O)/C(=C\c1ccc(-c2ccc(F)cc2)o1)c1ccccc1,inactive,inactive,inactive,inactive,inactive,,,,
CSc1cccc(NC(=O)Cn2nnc(C(=O)NCCc3ccccc3)c2N)c1,inactive,inactive,,inactive,inactive,,,,inactive [at 12.7 µM]
CCOc1cccc(C(=O)Nc2ccc3oc(Cc4ccc(Cl)cc4)nc3c2)c1,inactive,,inactive,,,"0% [at 17.1 µM, percent relative to cAMP agonist control]",-8.02% [at 30.8 µM],18.7% [at 30.8 µM],
CCOCc1nnc(NC(=O)C2c3ccccc3Oc3ccccc32)s1,inactive,inactive,67.5 µM (active),inactive,inactive,,,,
Cc1cccc(Cn2c(=O)oc3ccc(C)cc32)c1,inactive,,inactive,,,"1.77% [at 17.1 µM, percent relative to cAMP agonist control]",0.42% [at 30.8 µM],19.6% [at 30.8 µM],
CS(=O)(=O)N1CCN(c2ccc([N+](=O)[O-])c(NCc3ccc(Cl)cc3)c2)CC1,inactive,,inactive,,,"-0.717% [at 17.1 µM, percent relative to cAMP agonist control]",-6.75% [at 30.8 µM],12% [at 30.8 µM],
Cc1nnc(Sc2cc(NCCCO)c([N+](=O)[O-])c3nonc23)s1,inactive,,inactive,,8.91 µM (active),"3.11% [at 17.1 µM, percent relative to cAMP agonist control]",1.69% [at 30.8 µM],,
